Results as given in the supplement of paper PMC6555819.

What was measured:
Assay in all cases: PBM binding z-score (relative to random genomic background probes); higher = stronger binding; sequences stand for … in GC…GCGATTGACAGCGTAGAATGAAGG
[1] = tested on: FXR:RXRa (NR concentration 270 nM, RXRa partner concentration 90 nM)
How it was run: (§1)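 The probes on custom Agilent 4×180K protein-binding microarrays were double-stranded, with 34-nt variable regions bearing direct-repeat seeds, single-nucleotide variants, half-site ablations and random human genomic background sequences. Incubation lasted 1 h with ligand-free nuclear receptor dimers in PBS pH 7.4, 2% milk, 0.02% Triton X-100, 1 mM DTT, 0.2 mg/mL BSA and 0.4 mg/ml salmon testes DNA. Antibodies against each partner (one per run) detected bound dimers, and fluorescence scans were regression-normalized. Binding z-scores take the random background probes as reference.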

[2] = tested on: LXRa:RXRa (NR concentration 270 nM, RXRa partner concentration 90 nM)
How it was run: as §1

[3] = tested on: LXRa homodimer (NR concentration 270 nM)
How it was run: as §1

[4] = tested on: LXRb:RXRa (NR concentration 270 nM, RXRa partner concentration 90 nM)
How it was run: as §1

[5] = tested on: LXRb homodimer (NR concentration 270 nM)
How it was run: as §1

[6] = tested on: PPARa:RXRa (NR concentration 270 nM, RXRa partner concentration 90 nM)
How it was run: as §1

[7] = tested on: PPARg:RXRa (NR concentration 180 nM, RXRa partner concentration 90 nM)
How it was run: as §1

[8] = tested on: PPARg:RXRa 270nM:90nM, anti-RXR (NR concentration 270 nM, RXRa partner concentration 90 nM)
How it was run: as §1

[9] = tested on: PPARg:RXRa 30nM:10nM, anti-RXR (NR concentration 30 nM, RXRa partner concentration 10 nM)
How it was run: as §1

[10] = tested on: PPARg:RXRa 90nM:30nM, anti-RXR (NR concentration 90 nM, RXRa partner concentration 30 nM)
How it was run: as §1

[11] = tested on: PPARg:RXRa DBDmut IVT, anti-RXR (DBD mutation: RXRa K156A/R161A, NR concentration 270 nM, RXRa partner concentration 90 nM)
How it was run: as §1

[12] = tested on: PPARg:RXRa IVT, anti-PPARg (NR concentration 270 nM, RXRa partner concentration 90 nM)
How it was run: as §1

[13] = tested on: PPARg DBDmut:RXRa IVT, anti-PPARg (DBD mutation: PPARg1 K132A/R137A, NR concentration 270 nM, RXRa partner concentration 90 nM)
How it was run: as §1

[14] = tested on: PPARg DBDmut IVT, anti-PPARg (DBD mutation: PPARg1 K132A/R137A, NR concentration 270 nM)
How it was run: as §1

[15] = tested on: PPARg homodimer (NR concentration 180 nM)
How it was run: as §1

[16] = tested on: PXR:RXRa (NR concentration 270 nM, RXRa partner concentration 90 nM)
How it was run: as §1

[17] = tested on: PXR homodimer (NR concentration 270 nM)
How it was run: as §1

[18] = tested on: RARa:RXR (NR concentration 270 nM, RXRa partner concentration 90 nM)
How it was run: as §1

[19] = tested on: RARa homodimer (NR concentration 270 nM)
How it was run: as §1

[20] = tested on: RARb:RXRa (NR concentration 270 nM, RXRa partner concentration 90 nM)
How it was run: as §1

Sequence	PBM binding z-score [1]	PBM binding z-score [2]	PBM binding z-score [3]	PBM binding z-score [4]	PBM binding z-score [5]	PBM binding z-score [6]	PBM binding z-score [7]	PBM binding z-score [8]	PBM binding z-score [9]	PBM binding z-score [10]	PBM binding z-score [11]	PBM binding z-score [12]	PBM binding z-score [13]	PBM binding z-score [14]	PBM binding z-score [15]	PBM binding z-score [16]	PBM binding z-score [17]	PBM binding z-score [18]	PBM binding z-score [19]	PBM binding z-score [20]
ACTTACGGGACAACGAGGTTATAGCACGCGTATA	0.442	0.645	0.447	0.958	0.473	1.08	1.01	0.442	0.295	0.32	0.742	0.83	0.547	1	0.641	0.83	0.728	0.933	0.919	1.03
ATCGAAAGGTCCAGGTGAGTATAGAGAAAGGGAA	0.612	0.816	0.0552	0.22	0.494	0.594	0.347	0.503	0.287	0.512	0.212	0.948	0.53	0.059	0.583	0.112	0.251	0.303	0.409	1.24
TCTTGTCGATCAATAGAGGTTAAGAAAGTGCGCT	0.786	3.69	0.541	1.92	0.134	1.97	0.144	1.76	2.67	1.98	1.37	0.566	1.29	0.928	0.669	2.97	0.471	1.82	-0.217	1.09
CGAACGACGGCATGAGTTGATAGCAAATGCCGAT	-0.791	-1.12	-0.686	-1.11	-1.32	-1.22	0.598	-0.893	-0.557	-0.878	-1.05	-1.08	-1.17	-0.517	-0.497	-0.722	-0.155	-0.909	-0.629	-1.05
CATACAGGGTCAGCTAGGCCACAGTAGGGACGGC	4.61	3.07	-0.102	2.31	0.444	4.29	3.75	3.32	0.994	2.01	1.06	2.82	0.893	0.0227	2.12	2.51	0.181	3.4	0.445	4.17
CGGACTGGGGCAAGGTTACCATAACGCACAGCCA	0.491	1.02	-0.284	1.05	-0.449	2.67	4.88	4.78	2.59	4.2	4.9	5.59	0.588	0.000804	0.759	0.516	-0.28	1.03	-0.565	1.67
TAGCCTAGGTCATGGGCCAGTACACCACGCGAAC	4.77	3.08	0.269	2.41	0.439	4.05	3.9	3.76	1.09	2.8	1.78	3.17	1.24	-0.494	1.72	1.62	-0.215	2.77	0.343	3.92
GTTGCTAGGTCAACTGATGGTCAGCTAAAGCTCG	4.29	3.62	0.729	2.08	0.507	3.96	3.38	3.96	0.825	2.71	5.15	4.94	1.14	-0.255	1.33	1.47	-0.554	3.03	-0.133	4.26
CTCGAAAGGTCGGTTGGGGTGAGTATACGGATAA	3.34	2.38	0.622	2.86	1.41	3.38	0.807	1.47	0.13	0.958	0.404	1.47	0.0444	1.01	1.6	3.44	0.962	2.76	0.684	3.31
AATACAGGGTCACTAGGCCAGGGTAGGTACGAAT	5.78	4.57	1.02	3.79	0.895	5.76	7.68	6.2	3.37	5.35	3.28	6	2.53	1.9	2.35	3.05	0.325	3.76	1.02	4.23
ACTCGGAGGACAAGGGTCAGAGCTACGCCAGTGA	2	1.9	-0.11	1.6	-0.535	3.37	4.49	4.83	2.75	4.25	0.222	1.88	-0.0175	0.0941	1.36	1.93	-0.342	2.63	0.214	3.29
AGAACGAGGGCACGCTGATTTGATAGCAGAGTAG	0.707	0.541	-0.464	0.172	-0.795	2.31	2.24	1.79	0.45	1.1	4.06	4.09	0.567	-0.124	0.292	0.514	-0.166	1	-0.142	2.67
TGGAGTAGGTTAGGGGCATTCAGAATGGCGTCGA	1.13	0.934	0.271	1.91	1.89	1.98	2.21	3.05	1.46	2.46	2.77	3.44	1.09	0.719	2.02	1.18	1.43	0.932	0.935	1.6
TCTAGTTGGTCAATGGTCACACACTCGAAATGCG	0.812	0.861	0.28	0.966	0.461	1.74	2.89	4.7	4.08	4.79	2.15	2.54	0.677	1.19	1.32	0.698	-0.0663	0.893	0.846	1.62
CCGAGTAGGTTATGGGGCATTGAGGCAACGGTGA	0.345	0.579	-0.265	0.437	-0.0283	2.09	3.48	4.63	2.18	4.57	3.23	3.52	-0.234	0.034	1.19	-0.0257	0.241	0.37	0.756	0.976
CTCTAAAGGTCGTGCTCAGGTGAGTATACCAAAC	5.37	4.54	0.529	3.65	0.548	5.2	3.27	4.11	0.925	2.64	1.12	2.17	0.717	0.316	1.58	3.09	-0.0495	4.14	-0.0895	3.93
CAAACTAGGTCGCCGGAAGGTCAAAGTCCGCATG	3.54	4.14	2.85	3.54	0.401	4.61	5.39	4.95	2.29	4.13	6.5	6.56	2.57	0.739	3.61	4.72	0.959	5.67	0.693	3.94
TCTGCTAGGTCAGTTGGTAAGCTAACGAGCTGCC	0.91	0.626	-1.01	0.157	0.503	0.96	0.118	1.28	1.04	1.18	2.46	2.46	-0.0986	0.0442	-0.393	-0.186	-1.11	0.233	-1.42	3.29
AATACAGGGTCATAGTAGGCCAGAGTACGCACAG	7.09	6.14	2.31	4.62	1.5	5.82	6.42	5.33	2.62	4.34	2.62	4.56	1.47	2.3	2.67	4.36	0.689	4.7	0.787	4.05
ACTAGCAGGCCAAGTTTGGTTCACTCAAACAAAG	-0.324	-0.317	-0.342	-0.0394	-0.539	0.158	-0.322	-0.162	-0.424	-0.301	0.651	0.311	0.0208	-0.415	-0.521	0.287	0.256	0.113	-0.755	0.54
TCATATAGGCAAAAGGTGAAAGTCGGTGTGGTAA	1.44	1.54	-0.253	1.6	-0.167	4.76	7.39	6.76	6.88	8.15	3.66	3.79	0.358	-0.517	1.39	1.27	0.0545	1.81	0.897	1.81
ATCTCTAGCTAACCAAGTTCAGTGAATGCCGAAC	-0.0786	0.353	0.78	0.261	0.798	-0.0272	-0.107	-0.251	-0.294	-0.0743	-0.58	-0.0463	0.368	0.475	0.651	1.32	1.49	0.181	0.128	0.746
ATCGAAAGATCGTGAGGTGAGTATACAGAAAGGC	0.0329	-0.211	0.0924	-0.208	-0.374	0.327	0.669	-0.00875	0.225	0.106	-1.15	0.285	0.657	0.767	-0.197	-0.0729	-0.403	0.277	-0.457	0.133
CATACAGGGTCAGCTAGGCGAGAGTAGGGACGGC	4.5	2.84	-0.0386	2.08	0.134	4.19	2.92	2.91	0.767	1.75	1.21	2.05	0.279	0.468	1.41	1.83	0.199	3.05	0.266	4.04
CAAACTAGGTCAAGAGGTTAAAGTCCGCTTCCCG	5.05	4.32	2.01	3.13	0.567	5.3	8.91	7.27	5.14	7.16	8.33	8.39	1.58	0.849	2.66	3.48	0.622	4.85	1.25	4.47
TATACAGGGTCAAAGGCCAGAATACGAATGTCGA	6.57	5.89	2.16	4.62	2.29	5.89	7.8	7.19	5.21	7.33	1.98	4.81	2.92	2.34	2.02	3.86	0.553	5.78	0.841	4.28
ATCTCTAGGTAAAGTTCAGTGACAGATCGATAGA	1.17	2.06	1.97	1.27	1.26	2.36	3.41	4.29	2.51	4.24	2.61	2.57	1.53	2.1	2.05	2.12	2.52	1.43	2.08	2.75
TCCTATAGGTAAAGGTGAAAGTCGAACGATATGA	1.05	1.25	-0.0559	1.25	-0.199	3.07	2.77	3.93	3.81	3.96	2.74	3.09	0.482	0.679	0.768	1.12	-0.316	1.49	0.203	1.96
ATATTTAGGTTAGCTGGGGTCATTCAGACTAGGC	4.36	5.53	3.69	4.89	2.59	4.96	4.2	4.63	1.88	3.88	5.87	4.88	2.64	2.22	3.24	6.14	5.08	5.14	3.11	3.21
